Here are results for four compounds from PubChem BioAssay (NCATS).

Results filed as inconclusive are left out. Activity calls are given as the source filed them. Calls follow the shape of the dose curve; as a rule, active = well fitted curve in the direction sought with a large enough effect; inconclusive = small, poorly fitted or top-dose-only effect, or another doubt; inactive = no such curve, though single readings can be large; an effect the other way counts as inactive or inconclusive.

The first assay is described as follows: Cell Proliferation Assay against the HBL1 Cell Line (AID 651646).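 Also: cells exposed to compound for 48 h before reading.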 As to conditions: HBL1 DLBCL cells; at 46.1 µM (top of the series). In outline:
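After a 48 h incubation of 500 HBL1 cells/well in phenol red-free RPMI plus 5% FBS, relative luciferase units from CellTiter-Glo gave percent activity against DMSO and 9.2 uM bortezomib (final) controls.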
Consider `N#Cc1ccc(COC[C@H]2O[C@@H](n3c(NCc4ccc(Cl)c(Cl)c4)nc4c(N)ncnc43)[C@@H](O)[C@@H]2O)cc1`, for which the viability, percent of control is 17.4%.

Take `Cn1c(Nc2ccc(C(F)(F)F)cc2)nc2cc(Oc3ccnc(-c4ncc(C(F)(F)F)[nH]4)c3)ccc21`: the viability, percent of control was 33%.

`COc1cc2c(cc1OC)[C@@H]1C(=O)c3ccc4c(c3O[C@@H]1CO2)C=CC(C)(C)O4`: the viability, percent of control amounted to 18.7%. The same measure, in the same setting: as for `COc1cc(C)c(Sc2cnc(NC(=O)c3ccc(CNC(C)C(C)(C)C)cc3)s2)cc1C(=O)N1CCN(C(C)=O)CC1` (configuration not stated), the figure is 12.9%.

The next assay is described as follows: Cell Proliferation Assay against the TMD8 Cell Line (Caspase readout at 8 hrs) (AID 651713). Also: potency is read from the fitted curve at half-maximal effect.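 As to caspase activation: 0% = DMSO and 100% = 9.2 µM bortezomib caspase signal.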 As to conditions: TMD8 lymphoma cells, caspase activation luminescence; series mostly up to 46.1 µM. In outline:
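Caspase 3/7 activation in ABC DLBCL TMD8 cells is measured by luminescence after an 8 h compound exposure at 37C. Relative light units are scaled between DMSO (0%) and 9.2 uM final bortezomib (100%).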
`N#Cc1ccc(COC[C@H]2O[C@@H](n3c(NCc4ccc(Cl)c(Cl)c4)nc4c(N)ncnc43)[C@@H](O)[C@@H]2O)cc1`: the Potency was 29.6 µM (active).

In the case of `Cn1c(Nc2ccc(C(F)(F)F)cc2)nc2cc(Oc3ccnc(-c4ncc(C(F)(F)F)[nH]4)c3)ccc21`, the Potency entry was “inactive”. The same measure, in the same setting: as for `COc1cc2c(cc1OC)[C@@H]1C(=O)c3ccc4c(c3O[C@@H]1CO2)C=CC(C)(C)O4`, the entry is “inactive”.
